From PubChem
C-LANA FP = blocks KSHV LANA C-terminal domain binding to DNA | MBP-C-LANA/FAM-LBS DNA binding, fluorescence polarization | inhibition, % at 9 µM | hit rate 0.078% among 340,000;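 active = highest replicate inhibition at or above 60% at 9 µM, even if other replicates fall short; inactive = all replicates below 60% inhibition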
EBV gp42 block = blocks Epstein-Barr virus glycoprotein 42 binding. Q1HVG2. Fluorescence polarization binding assay, mP read-out. inhibition, % (tested at 21.74 µM). hit rate 0.42% among 220,000; in the data active = inhibition above about 50%
GLD-1 TGE inh = GLD-1-TGE RNA interaction inhibition (C. elegans); Q17339; purified GLD-1 + fluorescein TGE RNA, fluorescence polarization; inhibition, % at 5.96 µM; hit rate 0.44% among 320,000; AID 2280;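 active = percent inhibition above a per-plate cutoff, the plate mean of test compounds plus 3 SD, cut at about 30% in these data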
Target sequence (Q17339 whole entry, looked up): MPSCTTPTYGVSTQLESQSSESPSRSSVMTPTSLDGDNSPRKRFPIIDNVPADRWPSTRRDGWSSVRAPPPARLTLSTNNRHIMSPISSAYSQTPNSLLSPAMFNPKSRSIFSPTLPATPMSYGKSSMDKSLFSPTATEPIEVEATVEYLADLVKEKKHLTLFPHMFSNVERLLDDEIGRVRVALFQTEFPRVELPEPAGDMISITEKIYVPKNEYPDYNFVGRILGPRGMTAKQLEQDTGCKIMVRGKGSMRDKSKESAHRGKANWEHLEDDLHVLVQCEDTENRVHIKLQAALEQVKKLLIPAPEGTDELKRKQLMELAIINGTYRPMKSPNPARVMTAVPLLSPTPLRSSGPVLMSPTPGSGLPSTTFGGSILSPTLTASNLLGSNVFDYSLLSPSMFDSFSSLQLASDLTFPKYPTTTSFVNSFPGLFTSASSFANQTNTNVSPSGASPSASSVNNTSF
Keap1 Nrf2 FP = disrupts human Keap1 binding to Nrf2 peptide; Keap1 Kelch-Nrf2 peptide fluorescence polarization, 1536-well; hit rate 0.15% among 340,000; Q14145; inhibition, % at 9.4 µM; in the data active = inhibition above about 12%;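 note: human Keap1 Kelch domain with fluorescein labeled Nrf2 9mer peptide probe; higher means more block of Keap1 binding to Nrf2 peptide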
LANA-H2A inh = blocks KSHV LANA binding to histone H2A/H2B; hit rate 0.6% among 320,000; inhibition, % (concentration not given with the values); cell-free LANA-H2A/H2B peptide, fluorescence polarization; Q9QR71; in the data active = inhibition mostly above about 10%, no sharp cut-off; inactive = mostly below about 6.7%
E coli Lon inh = inhibitors of E. coli Lon protease | P0A9M0 | purified E. coli Lon protease, fluorescence polarization | inhibition, % at 7.94 µM | hit rate 0.42% among 360,000 | AID 602123; in the data active = inhibition above about 13%, passing the limit was not always enough
A number is an active result; - = inactive; . = no result given; + = active, no number. An excerpt weighted towards active compounds, which were near 1.5% of everything screened.

SMILES	C-LANA FP	EBV gp42 block	GLD-1 TGE inh	Keap1 Nrf2 FP	LANA-H2A inh	E coli Lon inh
O=C(NCC1CCCO1)C1CCN(S(=O)(=O)c2cc(Cl)ccc2Cl)CC1 (stereo unspecified)	-	.	-	-	13	-
CN1CCCCC1(C)C(=O)NCc1cc(Cl)ccc1F (stereo unspecified)	.	.	.	.	.	-
CN(C(=O)c1ccc2c(c1)OCO2)C1(C)CCS(=O)(=O)C1 (stereo unspecified)	-	.	-	-	14	-
Cc1cccc(C2N=C(N)Nc3nc4ccccc4n32)c1 (stereo unspecified)	-	-	-	-	-	-
O=C(O)C1Nc2c(Cl)cc(Cl)cc2C2C=CCC12 (stereo unspecified)	-	.	-	-	-	-
CCCN1CC=C2C(C#N)=C(N)C(C#N)(C#N)C(c3cccc(OC)c3OC)C2C1 (stereo unspecified)	-	75	104	-	17	-
N=C1/C(=C\c2coc3ccccc3c2=O)C(=O)N=C2SC=CN12	-	-	51	-	-	-
CC(C)NC(=O)N(C)C[C@H]1OCCCC[C@@H](C)Oc2ccc(N(C)C)cc2C(=O)N([C@H](C)CO)C[C@@H]1C	.	.	.	.	.	-
COc1ccc(C=NCC2OCCc3ccccc32)cc1OC (stereo unspecified)	-	-	-	-	-	-
NS(=O)(=O)c1ccc(NC(=O)c2ccc(-c3ccccc3)cc2)cc1	-	62	.	-	.	-
O=C(O)c1cc2c(ncc3c(=O)n(-c4ccccc4)[nH]c32)s1	.	.	.	.	.	-
CC(=O)c1ccc(N2C(=O)C3C(C2=O)C(C(=O)c2ccc(Cl)cc2)N2CCCC32)cc1 (stereo unspecified)	.	89	.	.	.	.
CCOc1ccc(Cl)cc1-c1cc(C(=O)NCc2ccccc2OC)[nH]n1	.	.	.	.	.	-
O=S(=O)(Nc1ccc(Cl)cc1)c1cccc2nsnc12	-	.	-	-	-	-
O=C(O)c1cc(S(=O)(=O)O)ccc1O	-	-	-	-	-	-
O=S(=O)(O)c1cc(O)c2ccc(Nc3ccccc3)cc2c1	92	.	.	-	.	-
COc1ccc(C2(C)NC(=O)N(CC(=O)NCc3ccccc3)C2=O)cc1OC (stereo unspecified)	-	.	-	-	25	-
COc1cccc(NS(=O)(=O)c2ccc3c(c2)C2C=CCC2C(c2ccc(C(=O)O)cc2)N3)c1 (stereo unspecified)	104	-	-	-	-	-
CC(=O)Nc1nonc1NC(=O)CSc1ccccn1	-	-	83	-	-	-
O=C(c1cccc([N+](=O)[O-])c1)c1ccc2c(c1)OCCOCCOCCOCCO2	.	-	-	.	13	-
CC(C)(C)c1cc(S(=O)(=O)CCc2ccncc2)cc(C(C)(C)C)c1F	-	.	-	-	-	-
COc1ccc(Cl)cc1NC(=O)C/C(C)=N/NC(=O)c1ccccc1[N+](=O)[O-]	-	.	-	-	-	-
Cc1cccc(CCNC(=O)CCS(=O)(=O)c2ccc(Br)cc2)c1	-	-	-	-	18	-
CC(C)(C)OC(=O)NCCCC1=CC2=CC(=O)C(C)(O)C(=O)C2=CO1 (stereo unspecified)	.	.	-	.	-	.
CCCCC1=CC2=CC(=O)C(C)(OC(=O)CC)C(=O)C2=CO1 (stereo unspecified)	-	.	37	-	-	-
SMILES	C-LANA FP	EBV gp42 block	GLD-1 TGE inh	Keap1 Nrf2 FP	LANA-H2A inh	E coli Lon inh
CCC(=O)N1Cc2cc(C(=O)Nc3nccs3)nc(-c3cccc(-c4ccccc4OC)c3)c2[C@H]1CCO	.	.	.	.	.	-
CNCc1cc(C)n(-c2cc(S(=O)(=O)N3CCOCC3)ccc2N2CCCC2)c1C	.	.	.	.	.	-
COc1ccc(C(=O)NC2CCN(S(=O)(=O)c3ccccc3)CC2)cc1	-	.	-	-	-	-
Cc1[nH]c(=O)nc(SCc2cccc(Cl)c2)c1C#N	-	.	-	-	-	-
CC(C)(C)OC(=O)NCCCC1=CC2=CC(=O)C(C)(OC(=O)c3ccc(Cl)nc3)C(=O)C2=CO1 (stereo unspecified)	.	.	93	.	-	.
CC(C)C[C@H](NC(=O)NC(C)C)C(=O)O	-	-	-	-	16.4	-
O=C(OC1CCCCC1)c1ccc2c(c1)C1C=CCC1C(C(=O)O)N2 (stereo unspecified)	.	87.6	.	.	.	.
COc1ccc(N2C(=O)C3C(C2=O)C(C(=O)c2ccc(Cl)cc2)N2CCCC32)cc1 (stereo unspecified)	-	-	-	-	-	-
CN(Cc1ccccc1)C(=O)Cn1nnc(-c2ccccc2)c1COc1ccccc1	.	.	.	.	.	-
CC1=C(C(=O)N(C(C)C)C(C)C)CC(CC(=O)NC2CCCCC2)C(=O)N1Cc1ccc(F)cc1 (stereo unspecified)	.	.	.	.	.	-
Cc1ccc(C)c(NC(=O)CCC(=O)N/N=C/c2cc([N+](=O)[O-])ccc2O)c1	-	-	-	-	-	-
Cc1cc(C)n2nc[n+](C)c2n1	-	-	-	-	19	-
COc1ccc(NC(=O)N2CCCC2C(=O)NC2CCCC2)cc1 (stereo unspecified)	-	.	-	-	-	-
Cc1ccc(N=C2NC(=O)/C(=C/c3cn(C)c4ccccc34)S2)cc1C	-	82	-	-	-	-
COC(=O)C1=C(C)NC(C)=C(C(=O)OCC2CCCO2)C1c1ccc(Cl)c([N+](=O)[O-])c1 (stereo unspecified)	-	.	-	-	-	-
CCCS(=O)(=O)NC(=O)C1(C)CCCN(C(=O)c2ccc3c(c2)OCO3)C1 (stereo unspecified)	.	.	.	.	.	-
Cc1ccc(S(=O)(=O)N2[C@@H](c3ccc(Cl)cc3)C(C(=O)O)=C[C@H]2C(C)(C)C)cc1	-	.	-	-	+	-
Cn1c(NCCOc2ccccc2Cl)nc2cc(-c3ccc(F)cc3)sc2c1=O	.	.	.	.	.	-
COc1ccc(Cl)cc1NC(=O)CN(C)C(=O)CN1C(=O)NC(C)(c2ccc3ccccc3c2)C1=O (stereo unspecified)	-	.	.	-	.	-
Cc1cccc(N2CCN(S(=O)(=O)c3c(C)[nH]c(C)c3C(=O)N3CCCC3)CC2)c1C	-	.	31	-	-	-
CN(C)S(=O)(=O)c1ccc(C(=O)NCc2nc3ccccc3s2)cc1	-	.	-	-	14.7	-
Cc1nn(-c2ccccc2)c(Cl)c1/C=N/Nc1ccc(S(=O)(=O)Nc2ccccc2C(=O)O)cc1[N+](=O)[O-]	-	73	-	-	-	-
O=C(Cn1cncc1-c1ccc([N+](=O)[O-])cc1)Nc1ccccc1F	-	-	33	-	-	-
N#Cc1cc2ccccc2nc1SCC(=O)Nc1ccc(S(=O)(=O)N2CCCC2)cc1	-	-	45	-	-	-
O=C(O)c1ccc(O)cc1O	-	.	-	-	28	-
Cc1ccc2c(N)c(C)ccc2c1	-	-	-	-	-	-
O=C(Nc1nc2ccccc2s1)c1cccc(S(=O)(=O)N2CCc3ccccc32)c1	-	-	-	-	-	-
O=C(C1CCN(S(=O)(=O)Cc2ccccc2)CC1)N1CCN(c2ncccn2)CC1	-	-	-	-	-	-
COc1cccc(/C=C/C(=O)OCC(=O)c2ccc(C)c(C)c2)c1OC	-	.	-	-	19.8	-
Fc1ccc(NCc2cccnc2)cc1F	-	115	-	-	-	-
